The results in this text go back to PubChem BioAssay.

SMILES strings stand for the structures. Activity calls are given as the source filed them.

For test [1], the system named is Plasmodium falciparum Sir2 (PF13_0152, Sir2A). In words: Plasmodium falciparum Sir2A binding compounds – biochemical, small-molecule microarray, 635 nm fluorescence, primary screen (AID 1098).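 Note: score merges spot fluorescence intensity with its signal-to-noise ratio.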 Particulars: fluorescence 635 nm, higher = more signal.
Test [2] can be described thus: probe aDKK1 binding to arrayed compounds – biochemical, biotinylated probe, 635/667 nm fluorescence, primary screen (AID 1099).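 Note: score merges 667nm spot fluorescence with signal to noise across triplicate slides.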 Particulars: small-molecule microarray, higher = more signal.
A short description of test [3]: probe aCHRDL2 binding to arrayed compounds – biochemical, biotinylated probe, 635/667 nm fluorescence, primary screen (AID 1100). Particulars: small-molecule microarray, higher = more signal.
Test [4] in a line: change in splice reporter luminescence, either direction, cell-based, HEK293, spliceosome inhibition project, primary screen (AID 1101).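 Note: HEK293 cells carrying a splicing-competent luciferase reporter gene; test concentration not given here.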 Particulars: HEK293 splicing luciferase reporter, 24 h, higher = more signal, called active from +8 up or from −8 down.
Test [5] addresses Fibroblast growth factor 10 (Homo sapiens) (UniProt O15520). Kind of test: compounds binding fibroblast growth factor 10 – biochemical, small-molecule microarray, 635 nm fluorescence, primary screen (AID 1102). The settings on record: FGF10 binding, fluorescence 635 nm, higher = more signal.
The subject of test [6] is glycogen synthase kinase-3 (GSK3A per assay name; protocol says GSK3B). In words: compounds binding glycogen synthase kinase-3 – biochemical, small-molecule microarray, 635 nm fluorescence, GSK3A, primary screen (AID 1103). Note: the record names both GSK3A and GSK3B. The settings on record: fluorescence 635 nm, higher = more signal.
For test [7], the target named is Epidermal growth factor receptor (Homo sapiens) (UniProt P00533). Kind of test: compounds binding epidermal growth factor receptor – biochemical, small-molecule microarray, 635 nm fluorescence, primary screen (AID 1104).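 Note: score merges 667 nm emission intensity with spot signal to noise over triplicate slides.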 Particulars: EGFR binding, higher = more signal.
Sequence of Epidermal growth factor receptor (Homo sapiens) (P00533 whole entry, looked up): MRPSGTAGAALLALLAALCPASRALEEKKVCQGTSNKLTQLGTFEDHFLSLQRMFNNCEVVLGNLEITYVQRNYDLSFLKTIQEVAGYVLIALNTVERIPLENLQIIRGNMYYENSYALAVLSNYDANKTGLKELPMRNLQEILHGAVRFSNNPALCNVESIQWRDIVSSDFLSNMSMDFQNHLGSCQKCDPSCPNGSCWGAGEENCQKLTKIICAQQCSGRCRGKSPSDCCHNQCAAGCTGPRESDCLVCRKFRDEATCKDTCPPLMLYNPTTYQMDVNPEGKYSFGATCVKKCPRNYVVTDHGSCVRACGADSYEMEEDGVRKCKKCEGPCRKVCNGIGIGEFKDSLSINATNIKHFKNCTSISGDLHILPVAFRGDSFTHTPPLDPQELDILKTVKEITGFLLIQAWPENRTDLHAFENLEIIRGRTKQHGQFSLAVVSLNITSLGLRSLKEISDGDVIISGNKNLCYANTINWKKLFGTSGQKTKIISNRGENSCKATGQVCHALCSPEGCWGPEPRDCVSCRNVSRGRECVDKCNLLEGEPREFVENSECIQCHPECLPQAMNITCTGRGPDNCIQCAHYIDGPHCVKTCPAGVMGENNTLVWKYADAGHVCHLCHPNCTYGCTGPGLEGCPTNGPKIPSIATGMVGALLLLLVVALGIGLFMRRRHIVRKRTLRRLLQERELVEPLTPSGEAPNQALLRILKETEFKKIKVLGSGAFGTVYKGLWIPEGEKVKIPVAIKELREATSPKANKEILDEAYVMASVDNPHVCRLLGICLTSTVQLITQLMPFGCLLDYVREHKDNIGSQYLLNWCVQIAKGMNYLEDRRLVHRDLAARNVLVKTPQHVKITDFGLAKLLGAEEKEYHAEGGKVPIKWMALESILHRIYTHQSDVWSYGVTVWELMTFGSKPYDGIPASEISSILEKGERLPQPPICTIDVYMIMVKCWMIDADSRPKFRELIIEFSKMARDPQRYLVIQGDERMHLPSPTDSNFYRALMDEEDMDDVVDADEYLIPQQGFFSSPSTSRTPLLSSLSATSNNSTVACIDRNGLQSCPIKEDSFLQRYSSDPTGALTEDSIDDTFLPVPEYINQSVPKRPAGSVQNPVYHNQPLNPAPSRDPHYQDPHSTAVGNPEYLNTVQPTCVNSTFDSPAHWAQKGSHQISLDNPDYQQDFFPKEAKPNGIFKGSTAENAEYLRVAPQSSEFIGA
The target in test [8] is Follistatin-related protein 3 (Homo sapiens) (UniProt O95633). In words: compounds binding follistatin-related protein 3 – biochemical, small-molecule microarray, 635 nm fluorescence, primary screen (AID 1105).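 Note: score merges emission near 667 nm and signal to noise per printed spot across three slides.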 The settings on record: FSTL3 binding, higher = more signal.
Sequence of Follistatin-related protein 3 (Homo sapiens) (O95633 whole entry, looked up): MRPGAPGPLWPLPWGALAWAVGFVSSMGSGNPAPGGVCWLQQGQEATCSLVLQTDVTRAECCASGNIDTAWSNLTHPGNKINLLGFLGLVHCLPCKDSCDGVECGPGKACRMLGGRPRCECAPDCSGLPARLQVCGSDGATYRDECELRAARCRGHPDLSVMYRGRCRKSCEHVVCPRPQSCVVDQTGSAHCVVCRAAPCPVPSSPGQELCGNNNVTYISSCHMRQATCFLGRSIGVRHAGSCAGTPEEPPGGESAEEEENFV
The target in test [9] is Dickkopf-related protein 1 (Homo sapiens) (UniProt O94907). Kind of test: small molecules binding DKK1 protein – biochemical, small-molecule microarray, 635 nm fluorescence scan, primary screen (AID 1106).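 Note: score merges emission near 667 nm with signal to noise over three replicate slides.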 The settings on record: higher = more signal.
Sequence of Dickkopf-related protein 1 (Homo sapiens) (O94907 whole entry, looked up): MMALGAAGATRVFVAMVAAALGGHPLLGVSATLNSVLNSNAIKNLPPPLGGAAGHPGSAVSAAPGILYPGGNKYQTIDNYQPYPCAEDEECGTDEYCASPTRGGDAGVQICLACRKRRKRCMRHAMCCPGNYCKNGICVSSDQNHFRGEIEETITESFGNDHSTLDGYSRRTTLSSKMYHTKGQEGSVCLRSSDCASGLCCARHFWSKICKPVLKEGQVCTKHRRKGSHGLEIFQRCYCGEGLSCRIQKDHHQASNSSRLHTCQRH
Test [10] deals with Inhibin beta A chain (activin A). In words: small molecules binding activin A – biochemical, small-molecule microarray, 635 nm fluorescence scan, primary screen (AID 1107).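 Note: mouse activin A protein probed at 4.33 µg/mL on printed slides; score merges bound-protein fluorescence near 667 nm with spot signal-to-noise.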 The settings on record: INHBA, higher = more signal.
Test [11] relates to Human papillomavirus type 1a protein E7 (residues 44-93). In words: small molecules binding HPV E7 44-93 – biochemical, small-molecule microarray, residues 44-93, 635 nm fluorescence, primary screen (AID 1108).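 Note: E7 fragment applied at 1 µg/mL in TBST for 1 h at 4 C; score combines spot fluorescence with its signal to noise ratio.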 Particulars: fluorescence 635 nm, higher = more signal.
A short description of test [12]: hepatitis C replication reporter changes, two-sided – Huh7 cells, luciferase reporter, HCV replication inhibitor project, primary screen (AID 1109).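 Note: huh7 hepatoma cells harbouring a luciferase neomycin HCV replicon reporter; luciferase luminescence as measure of HCV replicon replication; test concentration not given here.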 Particulars: Huh7 HCV replicon luciferase reporter, 48 h; higher = more signal.
The target in test [13] is Left-right determination factor 2 (Homo sapiens) (UniProt O00292). In words: small molecules binding LEFTY2 protein – biochemical, small-molecule microarray, 635 nm fluorescence scan, primary screen (AID 1110). Particulars: higher = more signal.
Sequence of Left-right determination factor 2 (Homo sapiens) (O00292 whole entry, looked up): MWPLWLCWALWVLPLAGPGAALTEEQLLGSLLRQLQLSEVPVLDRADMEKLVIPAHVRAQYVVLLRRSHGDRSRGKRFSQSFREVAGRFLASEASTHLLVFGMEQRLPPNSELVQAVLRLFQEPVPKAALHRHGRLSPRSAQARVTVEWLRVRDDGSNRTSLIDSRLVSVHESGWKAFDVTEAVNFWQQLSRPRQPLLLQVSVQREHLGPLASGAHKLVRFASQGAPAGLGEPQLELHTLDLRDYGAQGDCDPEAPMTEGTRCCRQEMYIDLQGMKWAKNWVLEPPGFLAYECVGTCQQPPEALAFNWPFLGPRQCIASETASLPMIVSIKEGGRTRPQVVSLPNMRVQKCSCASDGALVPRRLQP
Test [14] deals with Calmodulin-1 (Homo sapiens) (UniProt P0DP23). In words: small molecules binding calmodulin-1 with EGTA – biochemical, small-molecule microarray, Cy5-labelled CALM1, profiling panel (AID 1111).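 Note: labelled calmodulin applied in Tris saline Tween buffer holding calcium plus EGTA and DTT.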 Particulars: Cy5-CALM1 binding fluorescence, higher = more signal.
Test [15] has the same target. In words: small molecules binding Ca-loaded calmodulin-1 – biochemical, small-molecule microarray, Cy5-labelled CALM1, plus calcium, artefact control for SMM control-protein annotation, profiling panel (AID 1112).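 Note: score merges spot fluorescence with signal to noise from triplicate slides.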 Particulars: Cy5-CALM1 binding fluorescence, higher = more signal.
Test [16] is described as follows: probe aWnt5a binding to arrayed compounds – biochemical, biotinylated probe, 635/667 nm fluorescence, primary screen (AID 1113).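 Note: score merges 667 nm fluorescence intensity with signal-to-noise per printed feature.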 The settings on record: small-molecule microarray, higher = more signal.
Test [17] in a line: probe aShh binding to arrayed compounds – biochemical, biotinylated probe, 635/667 nm fluorescence, primary screen (AID 1114).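 Note: probe is biotin-labelled aShh protein from a stem cell growth factor screen; measures binding of labelled protein to compounds printed on the slide; score merges feature fluorescence at 667 nm with signal-to-noise.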 Particulars: small-molecule microarray, higher = more signal.
A short description of test [18]: probe aNog binding to arrayed compounds – biochemical, biotinylated probe, 635/667 nm fluorescence, primary screen (AID 1115).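 Note: probe is biotinylated aNog protein used at 0.15 µg/mL for 1 h at 4 C; z-score combines 667 nm fluorescence of each spot with its signal to noise.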 Particulars: small-molecule microarray, higher = more signal.
Test [19] has as its target Torsin-1A-interacting protein 1 (Homo sapiens) (UniProt Q5JTV8). In words: compound microarray binding of lysate hLAP1 – cell lysate, small-molecule microarray, COS7 lysate, 635/667 nm fluorescence, primary screen (AID 1116). The settings on record: 635 nm fluorescence, higher = more signal.
Test [20] concerns the target Alpha-bungarotoxin (Bungarus multicinctus) (UniProt P60615). Kind of test: compounds binding labelled alpha-BTX control protein – biochemical, small-molecule microarray, Alexa647 label, 635/667 nm fluorescence, artefact control for SMM control protein annotation, profiling panel (AID 1117). Particulars: alpha-BTX-A647 binding fluorescence, higher = more signal.

Sequence of Alpha-bungarotoxin (Bungarus multicinctus) (P60615 whole entry, looked up): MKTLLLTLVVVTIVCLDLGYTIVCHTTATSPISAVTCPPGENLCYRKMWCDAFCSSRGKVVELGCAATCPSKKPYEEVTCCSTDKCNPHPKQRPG
Sequence of Torsin-1A-interacting protein 1 (Homo sapiens) (Q5JTV8 whole entry, looked up): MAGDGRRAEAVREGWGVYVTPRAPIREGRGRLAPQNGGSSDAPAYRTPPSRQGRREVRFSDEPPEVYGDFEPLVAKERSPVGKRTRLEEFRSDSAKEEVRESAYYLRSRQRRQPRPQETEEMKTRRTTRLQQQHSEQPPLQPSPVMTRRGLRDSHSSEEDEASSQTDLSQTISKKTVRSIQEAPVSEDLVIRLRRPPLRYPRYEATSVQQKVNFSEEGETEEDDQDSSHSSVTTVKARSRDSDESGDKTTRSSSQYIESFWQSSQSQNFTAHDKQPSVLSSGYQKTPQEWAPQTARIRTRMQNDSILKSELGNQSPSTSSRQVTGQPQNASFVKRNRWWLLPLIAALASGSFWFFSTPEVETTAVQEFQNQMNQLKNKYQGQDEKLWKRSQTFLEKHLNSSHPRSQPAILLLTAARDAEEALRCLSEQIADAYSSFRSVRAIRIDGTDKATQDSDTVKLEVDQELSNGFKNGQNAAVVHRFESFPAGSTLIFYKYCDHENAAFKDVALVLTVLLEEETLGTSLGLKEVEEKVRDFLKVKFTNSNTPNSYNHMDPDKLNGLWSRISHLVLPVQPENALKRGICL
Sequence of Fibroblast growth factor 10 (Homo sapiens) (O15520 whole entry, looked up): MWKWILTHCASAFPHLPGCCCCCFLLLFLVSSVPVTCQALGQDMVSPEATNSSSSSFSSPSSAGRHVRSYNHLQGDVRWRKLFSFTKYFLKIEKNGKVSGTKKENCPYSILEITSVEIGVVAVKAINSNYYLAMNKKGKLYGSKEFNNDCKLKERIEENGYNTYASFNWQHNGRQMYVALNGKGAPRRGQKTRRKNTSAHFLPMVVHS

For `CC(CCN1CCCCc2nc(C)c(C)cc21)=NOC(C)CN1CCCCc2nc(C)c(C)cc21` (stereo not given), the composite z-score in test [1] was 1.62; in test [2], -0.142; in test [3], -0.595; in [5] it was 1.07; in test [6], 1.33; in test [7], 1.58. Further, the composite z-score in [8] worked out at 1.42; in test [9], 1.68; in [10] it was 0.908; in test [11], 1.41; in [13], 1.45; in test [14], 0.447. Moreover, the composite z-score was -0.788 in test [15]; -0.096 in [16]; -0.0709 in test [17]; -0.0762 in test [18]; 0.201 in test [19]; 1.23 in [20]. The results for the z-score in test [4] and in test [12] were 0.127 (inactive) and -2.95, respectively.

`C[C@@H]1C=CCC(=O)OC[C@H](C)C(=O)N2CCC[C@H]2C(=O)OC1`: the composite z-score in test [1] was 1.12; in test [2], -0.457; in [3], -0.769; in test [5], 0.825; in [6] it was 1.21; in test [7], 1.26. Besides, the composite z-score in test [8] is 0.829; in [9] it was 2.21; in test [10], -1.04; in test [11] it was 0.685; in test [13], 0.851; in [14], -0.725. In addition, the composite z-score in [15] is -1.26; in test [16], -0.22; in test [17], 0.0188; in test [18], 0.0419; in [19], 0.96; in test [20], -0.285. The z-score was -0.479 (inactive) in test [4] and -1.06 in test [12].

Turning to `O=C1[C@H]2[C@H]3[C@H](O)[C@H](O)CC(=NOC[C@@H](O)COCc4ccco4)[C@H]3CC[C@H]2C(=O)N1C1CCCCC1`, the composite z-score was 0.508 in test [1]; -0.565 in [2]; -1.6 in test [3]; 0.0351 in [5]; 1.16 in [6]; 0.623 in test [7]. Moreover, the composite z-score in test [8] is 0.499; in test [9], 0.942; in test [10], 1.31; in [11], -0.417; in test [13], 1.05; in [14], -1.04. The composite z-score in [15] was -1.77; in test [16] it was -0.104; in test [17], -0.138; in [18] it was -0.402; in test [19], -0.324; in [20], -0.32. For the same compound, the z-score is -1.13 (inactive) in [4] and -0.353 in test [12].

In the case of `CO[C@H]1COC(=O)[C@H](C)NC(=O)[C@@H](C)COC(=O)CC=C[C@@H]1C`, the composite z-score in test [1] is 1.38; in [2], -0.369; in test [3], -0.786; in test [5], 0.63; in test [6] it was 0.857; in test [7], 0.767. In addition, the composite z-score was 0.0078 in test [8]; 0.829 in test [9]; -0.249 in test [10]; -0.0574 in test [11]; 0.348 in test [13]; -0.239 in [14]. For the same compound, the composite z-score in [15] is -0.514; in test [16], 0.0502; in test [17], 0.432; in test [18], 0.131; in [19], 0.687; in [20] it was 0.53. For the same compound, the z-score in test [4] is -0.794 (inactive); in test [12], -0.504.

In the case of `O=C1[C@H]2[C@H]3[C@H](O)[C@H](O)CC(=NOCc4ccccc4)[C@@H]3CC[C@H]2C(=O)N1Cc1ccccc1`, the composite z-score in [1] was -0.935; in test [2], -0.206; in test [3] it was -0.571; in test [5], 0.43; in [6], 0.75; in test [7] it was 0.453. The composite z-score is 0.58 in test [8]; 0.544 in [9]; -0.359 in [10]; 0.813 in test [11]; 0.509 in [13]; 0.675 in [14]. Further, the composite z-score is -0.374 in test [15]; -0.197 in test [16]; 0.214 in test [17]; 0.144 in test [18]; 0.102 in [19]; 0.159 in [20]. For the same compound, the results for the z-score in test [4] and in [12] were -0.491 (inactive) and 0.427, respectively.
